Measurements taken from ChEMBL document CHEMBL4513141, “CO-ADD screening of NIH (USA) - Clinical Collection” (2021).
Entries with a potency or affinity are not part of this list.

Experiments:
Staphylococcus aureus = settings: Concentration 20 uM; ASSAY_TEST Inhibition of Bacterial Growth; detection method Absorption (OD600); MEDIA CAMHB; plate type 384well; NBS; CORNING #3640; time 18 hr
Escherichia coli = settings: Concentration 20 uM; ASSAY_TEST Inhibition of Bacterial Growth; detection method Absorption (OD600); MEDIA CAMHB; plate type 384well; NBS; CORNING #3640; time 18 hr

| SMILES | Inhibition (Staphylococcus aureus) | Inhibition (Escherichia coli) |
| --- | --- | --- |
| O=C(O)COCCN1CCN(C(c2ccccc2)c2ccc(Cl)cc2)CC1 (stereo not given) [CETIRIZINE] | 14.64% | -0.91% |
| CN(C)CCC[C@@]1(c2ccc(F)cc2)OCc2cc(C#N)ccc21.O=C(O)C(=O)O [ESCITALOPRAM OXALATE] | 8.47% | 3.57% |
| O=C1CCC(N2C(=O)c3ccccc3C2=O)C(=O)N1 (stereo not given) [THALIDOMIDE] | 9.61% | -2.18% |
| CC(C)NCC(O)c1cc(O)cc(O)c1 (stereo not given) [METAPROTERENOL] | -6.69% | -6.08% |
| CC(=O)O.CC(C)C[C@H](NC(=O)[C@@H](COC(C)(C)C)NC(=O)[C@H](Cc1ccc(O)cc1)NC(=O)[C@H](CO)NC(=O)[C@H](Cc1c[nH]c2ccccc12)NC(=O)[C@H](Cc1c[nH]cn1)NC(=O)[C@H]1CCC(=O)N1)C(=O)N[C@H](CCCNC(=N)N)C(=O)N1CCC[C@@H]1C(=O)NNC(N)=O | 9.86% | 5.78% |
| CCCC(CCC)C(=O)O [VALPROIC ACID] | 9.7% | -0.41% |
| Cl.Clc1ccc2nsnc2c1NC1=NCCN1 [TIZANIDINE HYDROCHLORIDE] | -18.93% | 6.6% |
| Cc1ccc(O)c([C@H](CCN(C(C)C)C(C)C)c2ccccc2)c1.O=C(O)C(O)C(O)C(=O)O [TOLTERODINE TARTRATE] | -0.49% | -0.28% |
| CC1(C)C[C@@H]1C(=O)N/C(=C\CCCCSC[C@H](N)C(=O)O)C(=O)[O-].[Na+] [CILASTATIN SODIUM] | -4.51% | -0.62% |
| Cc1ccsc1C(=CCCN1CCC[C@@H](C(=O)O)C1)c1sccc1C.Cl [TIAGABINE HYDROCHLORIDE] | 12.29% | -1.1% |
| CN(CCO)CC(O)Cn1cnc2c1c(=O)n(C)c(=O)n2C.O=C(O)c1cccnc1 (stereo not given) [XANTHINOL NIACINATE] | 15.77% | -0.5% |
| CC(C(O)c1ccc(O)cc1)N1CCC(Cc2ccccc2)CC1.O.O=C(O)C(O)C(O)C(=O)O (stereo not given) | 9.87% | -1.84% |
| C[C@H](N[C@@H](CCc1ccccc1)C(=O)O)C(=O)N1CCC[C@H]1C(=O)O [ENALAPRILAT ANHYDROUS] | -5.3% | 7.09% |
| CCOc1cc(N)c(Cl)cc1C(=O)NCC1CN(Cc2ccc(F)cc2)CCO1.O=C(O)CC(O)(CC(=O)O)C(=O)O (stereo not given) [MOSAPRIDE CITRATE] | 10.04% | 3.47% |
| CN(C)CC[C@@H](c1ccc(Cl)cc1)c1ccccn1.O=C(O)/C=C\C(=O)O [DEXCHLORPHENIRAMINE MALEATE] | 5.99% | 6.96% |
| CC(C)NCC(O)COc1ccc(CCOCC2CC2)cc1.Cl (stereo not given) [BETAXOLOL HYDROCHLORIDE] | 7.41% | 0.81% |
| O=C(C1CCCCC1)N1CC(=O)N2CCc3ccccc3C2C1 (stereo not given) [PRAZIQUANTEL] | 20.65% | 3.85% |
| CC(=O)OCC(=O)[C@@]1(O)CC[C@H]2[C@@H]3CCC4=CC(=O)CC[C@]4(C)[C@H]3[C@@H](O)C[C@@]21C [HYDROCORTISONE ACETATE] | 9.41% | 0.56% |
| CC(=O)CCCCn1cnc2c1c(=O)n(C)c(=O)n2C [LOMIFYLLINE] | 12.49% | 5.02% |
| O=C(O)c1cc(/N=N/c2ccc(S(=O)(=O)Nc3ccccn3)cc2)ccc1O [SULFASALAZINE] | -13.67% | 7.84% |

| SMILES | Inhibition (Staphylococcus aureus) | Inhibition (Escherichia coli) |
| --- | --- | --- |
| COc1ccccc1N1CCN(CCCNc2cc(=O)n(C)c(=O)n2C)CC1.Cl [URAPIDIL HYDROCHLORIDE] | 12.2% | 0.81% |
| CCC(C)(C)/N=C(\NC#N)Nc1cccnc1 | 1.37% | -2.42% |
| CN1C(=O)CC[C@H]1c1cccnc1 [COTININE] | -20.45% | 7.12% |
| CC(C)Cc1ccc(C(C)C(=O)O)cc1 (stereo not given) [IBUPROFEN] | -8.87% | 0.37% |
| CNCC(O)c1ccc(O)c(O)c1 (stereo not given) [RACEPINEPHRINE] | 9.77% | 2.6% |
| Cl.O=C(O)/C=C/c1ccc(Cn2ccnc2)cc1 | -2.16% | 6.89% |
| CN(C)CCCSc1ccccc1NC(=O)/C=C/c1ccccc1.Cl.O | 14.82% | 3.24% |
| CC(=O)O[C@H]1C[C@@H]2CC[C@@H]3[C@H](CC[C@@]4(C)[C@H]3C[C@H]([N+]3(C)CCCCC3)[C@@H]4OC(C)=O)[C@@]2(C)C[C@@H]1N1CCCCC1.[Br-] [VECURONIUM BROMIDE] | -16.09% | 5.67% |
| CC(C)(S)C(N)C(=O)O (stereo not drawn) [DL-PENICILLAMINE] | 15.93% | -3.28% |
| CC(=O)OCC(CCn1cnc2cnc(N)nc21)COC(C)=O [FAMCICLOVIR] | 12.23% | 6.38% |
| Cc1nc2ccccn2c(=O)c1CCN1CCC(C(=O)c2ccc(F)cc2)CC1 [PIRENPERONE] | 1.36% | 7.4% |
| C#C[C@]1(O)CC[C@H]2[C@@H]3CCc4cc(O)ccc4[C@H]3CC[C@@]21C [ETHINYL ESTRADIOL] | 1.21% | 3.7% |
| C[C@@H]1CN(CCCn2c3ccccc3c3ccccc32)C[C@H](C)N1.Cl.O | 5.93% | 5.61% |
| COc1cc2c(cc1OC)C(=O)C(CC1CCN(Cc3ccccc3)CC1)C2.Cl (stereo not given) [DONEPEZIL HYDROCHLORIDE] | 12.57% | -6.95% |
| Cl.NC[C@H]1CC[C@H](C(=O)Oc2ccc(CCC(=O)O)cc2)CC1 [CETRAXATE HYDROCHLORIDE] | 14.3% | -0.51% |
| CCOC(=O)C1=C(C)NC(C)=C(C(=O)OC)C1c1cccc(Cl)c1Cl (stereo not given) [FELODIPINE] | 13.21% | 4.41% |
| CN[C@@H]1[C@H](O)[C@H](NC)[C@H]2O[C@@]3(O)C(=O)C[C@@H](C)O[C@H]3O[C@@H]2[C@H]1O.Cl.Cl.Cl.O.O.O | 11.03% | 29.97% |
| NS(=O)(=O)c1cc2c(cc1Cl)N=CNS2(=O)=O [CHLOROTHIAZIDE] | 7.87% | -2.82% |
| CC1CNc2c(cccc2S(=O)(=O)N[C@@H](CCCNC(=N)N)C(=O)N2CC[C@@H](C)C[C@@H]2C(=O)O)C1 (stereo not given in full) [ARGATROBAN] | 5.54% | -1.85% |
| O=C1c2c(O)cc(O)cc2O[C@H](c2ccc(O)c(O)c2)[C@H]1O [(+)-TAXIFOLIN] | 8.9% | -0.85% |

| SMILES | Inhibition (Staphylococcus aureus) | Inhibition (Escherichia coli) |
| --- | --- | --- |
| COc1ccccc1N1CCN(CC(O)COc2cccc3ccccc23)CC1 (stereo not given) [NAFTOPIDIL] | 4.28% | 7.29% |
| Cl.NC1CCN(c2cccc(Cl)n2)CC1 | 8.14% | 8.42% |
| CC(=O)OCC(=O)[C@@]1(O)CC[C@H]2[C@@H]3CCC4=CC(=O)CC[C@]4(C)[C@H]3C(=O)C[C@@]21C [CORTISONE ACETATE] | 12.24% | 5.41% |
| CN1CCN(C2=Nc3ccccc3Oc3ccc(Cl)cc32)CC1.O=C(O)CCC(=O)O [LOXAPINE SUCCINATE] | 9.14% | 4.68% |
| C=CCc1ccc(O)c(-c2ccc(O)c(CC=C)c2)c1 [HONOKIOL] | 11.41% | 4.96% |
| CCc1cccc2c3c([nH]c12)C(CC)(CC(=O)O)OCC3 (stereo not given) [ETODOLAC] | 5.09% | -6.35% |
| O=C(O)COCCN1CCN([C@H](c2ccccc2)c2ccc(Cl)cc2)CC1 [LEVOCETIRIZINE] | 11.65% | 5.57% |
| COc1cc(C(=O)NS(=O)(=O)c2ccccc2C)ccc1Cc1cn(C)c2ccc(NC(=O)OC3CCCC3)cc12 [ZAFIRLUKAST] | 36.84% | 4.93% |
| CCOc1cc(CC(=O)N[C@@H](CC(C)C)c2ccccc2N2CCCCC2)ccc1C(=O)O [REPAGLINIDE] | 15.76% | -4.96% |
| CC(=O)NS(=O)(=O)c1ccc(N)cc1 [SULFACETAMIDE] | 13.64% | 1.92% |
| CC[N+](C)(CC)CCOC(=O)C(O)(c1ccccc1)C1CCCCC1.[Br-] (stereo not given) [OXYPHENONIUM BROMIDE] | 12.65% | 3.27% |
| CN1CCN(C2=Nc3cc(F)ccc3Cc3ccccc32)CC1 [FLUPERLAPINE] | 14.37% | 3.9% |
| CCN(CC)CCNC(=O)c1cc(Cl)c(N)cc1OC.Cl | 7.88% | -6.93% |
| CC(=O)S[C@@H]1CC2=CC(=O)CC[C@]2(C)[C@H]2CC[C@@]3(C)[C@@H](CC[C@@]34CCC(=O)O4)[C@H]12 [SPIRONOLACTONE] | 18.37% | 5.07% |
| N=c1cc(N2CCCCC2)nc(N)n1O | 14.68% | -3.43% |
| OCCN1CCN(CCCN2c3ccccc3Sc3ccc(Cl)cc32)CC1 [PERPHENAZINE] | 23.21% | 4.38% |
| CN1CCc2cc(Cl)c(O)cc2[C@@H](c2ccccc2)C1.Cl | 10.41% | 0.35% |
| Cc1ncc([N+](=O)[O-])n1CCO [METRONIDAZOLE] | 17.23% | 2.82% |
| CCc1nn(CCCN2CCN(c3cccc(Cl)c3)CC2)c(=O)n1CCOc1ccccc1.Cl [NEFAZODONE HYDROCHLORIDE] | 6.52% | 3.73% |
| O=C(NCCN1CCOCC1)c1ccc(Cl)cc1 [MOCLOBEMIDE] | 3.95% | 0.74% |
